Test results from PubChem BioAssay (EPA / NIEHS).
Activity calls are given as the source filed them. Rule for the calls: active = hit-call score of the fitted dose curve at least 0.9, where 1 is the maximum; inactive = score below 0.9.

Assays:
[1] = read-out: Vascular cell adhesion molecule 1 (VCAM1), VCAM1 (gene 7412); assay: BSK_CASM3C_VCAM1: BioMAP Diversity Plus: CASM3C Assay for Vascular cell adhesion molecule 1 (VCAM1) Biomarker Activity (AID 2283055); details: primary human coronary artery smooth muscle cells; actives raise or lower the signal;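 note: VCAM-1 protein level quantified by ELISA on the cells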
[2] = read-out: Collagen III, COL3A1 (gene 1281); assay: BSK_hDFCGF_CollagenIII: BioMAP Diversity Plus: hDFCGF Assay for Collagen III Biomarker Activity (AID 2283056); details: primary human foreskin fibroblasts; actives raise or lower the signal
Method in brief: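 ELISA read-out of collagen III from human skin fibroblast cultures sampled 24 h post-dosing. Values were derived by bidirectional fitting relative to the DMSO vehicle control.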

[3] = read-out: Epidermal growth factor receptor (EGFR), EGFR (gene 1956); assay: BSK_hDFCGF_EGFR: BioMAP Diversity Plus: hDFCGF Assay for Epidermal growth factor receptor (EGFR) Biomarker Activity (AID 2283057); details: primary human foreskin fibroblasts; actives raise or lower the signal
Method in brief: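 Primary human foreskin fibroblasts were exposed to compound for 24 h, after which cell-surface EGFR was quantified by ELISA. Activity was fitted bidirectionally against the DMSO negative control as baseline.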

[4] = read-out: Interleukin-8 (IL8), CXCL8 (gene 3576); assay: BSK_hDFCGF_IL8: BioMAP Diversity Plus: hDFCGF Assay for Interleukin-8 (IL8) Biomarker Activity (AID 2283058); details: primary human foreskin fibroblasts; actives raise or lower the signal
Method in brief: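 Cells used are human skin primary fibroblasts. Chemical is added, cultures run 24 h, then IL-8 is quantified by ELISA, and gain or loss versus DMSO control is fitted in both directions.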

[5] = BSK_hDFCGF_Proliferation: Cell Proliferation Assessment in the BioMAP Diversity Plus: hDFCGF Assay (AID 2283059); details: primary human foreskin fibroblasts;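 note: curves fitted for both rise and fall of signal versus DMSO baseline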
Method in brief: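 Steps: dose primary human dermal fibroblasts (foreskin); […] fix in 10% TCA; stain with 0.1% SRB; read 560 nm; fit gain or loss of signal against DMSO.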

[6] = read-out: Macrophage colony-stimulating factor (MCSF), CSF1 (gene 1435); assay: BSK_hDFCGF_MCSF: BioMAP Diversity Plus: hDFCGF Assay for Macrophage colony-stimulating factor (MCSF) Biomarker Activity (AID 2283060); details: primary human foreskin fibroblasts; actives raise or lower the signal
Method in brief: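 Primary human foreskin fibroblasts dosed with chemical; 24 h later, M-CSF quantified by ELISA; curves fitted in both directions vs DMSO negative control.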

[7] = BSK_hDFCGF_SRB: Viability Assessment in the BioMAP Diversity Plus: hDFCGF Assay (AID 2283061); details: primary human foreskin fibroblasts;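 note: cells exposed to compound for 24 h before the read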
Method in brief: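 Readout is SRB absorbance at 560 nm, reflecting total protein in parallel cultures of human foreskin fibroblasts harvested 24 h after chemical dosing. Activity was fitted bidirectionally relative to DMSO.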

[8] = read-out: TIMP metallopeptidase inhibitor 1 (TIMP1), TIMP1 (gene 7076); assay: BSK_hDFCGF_TIMP1: BioMAP Diversity Plus: hDFCGF Assay for TIMP metallopeptidase inhibitor 1 (TIMP1) Biomarker Activity (AID 2283062); details: primary human foreskin fibroblasts; actives raise or lower the signal
Method in brief: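 Human skin fibroblasts (primary), hDFCGF system; compound exposure 24 h; TIMP-1 by ELISA; bidirectional fit vs DMSO negative control; overt cytotoxicity by SRB in parallel wells.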

[9] = read-out: Monokine induced gamma interferon (MIG), CXCL9 (gene 4283); assay: BSK_hDFCGF_MIG: BioMAP Diversity Plus: hDFCGF Assay for Monokine induced gamma interferon (MIG) Biomarker Activity (AID 2283063); details: primary human foreskin fibroblasts; actives raise or lower the signal
Method in brief: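 Chemicals were added to primary human foreskin fibroblast cultures, which were sampled 24 h later. MIG levels were then quantified by ELISA and responses fitted in both directions relative to DMSO.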

[10] = read-out: Matrix Metallopeptidase 1 (MMP1), MMP1 (gene 4312); assay: BSK_hDFCGF_MMP1: BioMAP Diversity Plus: hDFCGF Assay for Matrix Metallopeptidase 1 (MMP1) Biomarker Activity (AID 2283064); details: primary human foreskin fibroblasts; actives raise or lower the signal
Method in brief: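 Primary human foreskin fibroblasts in the hDFCGF system were dosed with test chemical, and MMP1 was measured by ELISA 24 h later. Values come from bidirectional curve fitting against the DMSO baseline.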

[11] = read-out: Vascular cell adhesion molecule 1 (VCAM1), VCAM1 (gene 7412); assay: BSK_hDFCGF_VCAM1: BioMAP Diversity Plus: hDFCGF Assay for Vascular cell adhesion molecule 1 (VCAM1) Biomarker Activity (AID 2283065); details: primary human foreskin fibroblasts; actives raise or lower the signal;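 for AC50: VCAM-1 protein level quantified by ELISA after 24 h chemical exposure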
Method in brief: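 Human foreskin fibroblast primary cells, chemical exposure 24 h; VCAM-1 by ELISA; bidirectional fit, DMSO = negative control/baseline.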

[12] = read-out: Plasminogen activator inhibitor-1 (PAI1), SERPINE1 (gene 5054); assay: BSK_hDFCGF_PAI1: BioMAP Diversity Plus: hDFCGF Assay for Plasminogen activator inhibitor-1 (PAI1) Biomarker Activity (AID 2283066); details: primary human foreskin fibroblasts; actives raise or lower the signal
Method in brief: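 Human foreskin fibroblasts in the hDFCGF system were dosed with compound for 24 h; PAI-1 was quantified by ELISA. Bidirectional curve fitting used DMSO as negative control and baseline.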

[13] = read-out: Intercellular Adhesion Molecule 1 (ICAM1), ICAM1 (gene 3383); assay: BSK_KF3CT_ICAM1: BioMAP Diversity Plus: KF3CT Assay for Intercellular Adhesion Molecule 1 (ICAM1) Biomarker Activity (AID 2283067); details: primary human keratinocytes with fibroblasts; actives raise or lower the signal
Method in brief: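 ICAM-1 levels are measured by ELISA 24 h after dosing a primary human co-culture of keratinocytes and foreskin fibroblasts. Activity in either direction is fitted relative to DMSO vehicle.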

[14] = BSK_KF3CT_SRB: Viability Assessment in the BioMAP Diversity Plus: KF3CT Assay (AID 2283069); details: primary human keratinocytes with fibroblasts;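 note: total protein by sulforhodamine B staining as a cytotoxicity measure; read 24 h after compound addition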
Method in brief: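 Human primary keratinocyte plus foreskin fibroblast co-culture exposed to chemicals for 24 h. Total protein measured by 0.1% sulforhodamine B staining after 10% TCA fixation, read at 560 nm; bidirectional fitting versus DMSO baseline.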

[15] = read-out: Interleukin-1 alpha (IL1a), IL1A (gene 3552); assay: BSK_KF3CT_IL1a: BioMAP Diversity Plus: KF3CT Assay for Interleukin-1 alpha (IL1a) Biomarker Activity (AID 2283070); details: primary human keratinocytes with fibroblasts; actives raise or lower the signal
Method in brief: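 Human keratinocyte plus foreskin fibroblast primary co-culture, sampled 24 h after chemical dosing. IL-1a measured by ELISA; responses fitted bidirectionally against DMSO baseline (negative control), so gain or loss of signal both count.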

[16] = read-out: TIMP metallopeptidase inhibitor 2 (TIMP2), TIMP2 (gene 7077); assay: BSK_KF3CT_TIMP2: BioMAP Diversity Plus: KF3CT Assay for TIMP metallopeptidase inhibitor 2 (TIMP2) Biomarker Activity (AID 2283071); details: primary human keratinocytes with fibroblasts; actives raise or lower the signal
Method in brief: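 Human primary keratinocyte/foreskin fibroblast co-culture dosed with chemical and sampled at 24 h. TIMP-2 levels quantified by ELISA; bidirectional fitting against DMSO negative control as baseline.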

[17] = read-out: Transforming growth factor beta 1 (TGFb1), TGFB1 (gene 7040); assay: BSK_KF3CT_TGFb1: BioMAP Diversity Plus: KF3CT Assay for Transforming growth factor beta 1 (TGFb1) Biomarker Activity (AID 2283072); details: primary human keratinocytes with fibroblasts; actives raise or lower the signal
Method in brief: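 Human keratinocyte plus foreskin fibroblast primary co-culture, dosed with chemical for 24 h. TGF-b1 quantified by ELISA. Activity fitted bidirectionally against DMSO negative control as baseline.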

[18] = read-out: Matrix Metallopeptidase 9 (MMP9), MMP9 (gene 4318); assay: BSK_KF3CT_MMP9: BioMAP Diversity Plus: KF3CT Assay for Matrix Metallopeptidase 9 (MMP9) Biomarker Activity (AID 2283074); details: primary human keratinocytes with fibroblasts; actives raise or lower the signal;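 for AC50: MMP9 protein level quantified by ELISA in the co-culture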
Method in brief: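 Keratinocyte plus foreskin fibroblast human primary skin co-culture was dosed with chemical and MMP-9 was quantified by ELISA 24 h later. Bidirectional curve fitting used DMSO as negative control and activity baseline.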

[19] = read-out: C-C motif chemokine 2 (Homo sapiens) (UniProt P13500); assay: BSK_KF3CT_MCP1: BioMAP Diversity Plus: KF3CT Assay for Monocyte Chemoattractant Protein 1 (MCP1/CCL2) Biomarker Activity (AID 2283073); details: primary human keratinocytes with fibroblasts; actives raise or lower the signal
Method in brief: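 ELISA readout of MCP-1 after 24 h chemical dosing of a human skin primary co-culture of keratinocytes and foreskin fibroblasts. Activity was fitted in both directions against DMSO.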

Measured: AC50

CN(C)C(=S)S
active: [2] 3.97 µM | [4] 30.9 µM | [5] 14.6 µM | [6] 14.2 µM | [7] 27.1 µM | [8] 13 µM | [9] 21.6 µM | [10] 36.9 µM | [11] 11.2 µM | [12] 33.6 µM
inactive: [1] | [3] | [13] | [14] | [15] | [16] | [17] | [18]

Oc1ccc(Cc2ccc(O)cc2)cc1
inactive: [1] | [2] | [3] | [4] | [5] | [6] | [7] | [8] | [9] | [10] | [11] | [12] | [13] | [14] | [15] | [16] | [17] | [19] | [18]

OCCN(CCO)CCO
inactive: [1] | [2] | [3] | [4] | [5] | [6] | [7] | [8] | [9] | [10] | [11] | [12] | [13] | [14] | [15] | [16] | [17] | [19] | [18]

O=C(N[C@H]1CN2CCC1CC2)c1ccc2c(c1)OCCO2
inactive: [1] | [2] | [3] | [4] | [5] | [6] | [7] | [8] | [9] | [10] | [11] | [12] | [13] | [14] | [15] | [16] | [17] | [19] | [18]

Oc1cc(Cl)c(Cl)cc1Cl
inactive: [1] | [3] | [4] | [6] | [8] | [9] | [10] | [13] | [14] | [15] | [16] | [17] | [18]
active: [2] 27.7 µM | [5] 15.2 µM | [7] 31.8 µM | [11] 7.54 µM | [12] 34 µM | [19] 20 µM

O=C(O)C1(c2ccc3c(c2)OC[C@H](Cc2ccc(-c4ccccc4)cc2)[C@H]3O)CCCC1
active: [1] 20 µM | [2] 4.51 µM | [3] 5.5 µM | [4] 14.7 µM | [5] 6.62 µM | [6] 8.18 µM | [7] 7.76 µM | [8] 11.7 µM | [9] 12.8 µM | [10] 7.46 µM | [11] 5.32 µM | [12] 5.07 µM | [13] 30.3 µM | [14] 25.7 µM | [15] 31.3 µM | [16] 14 µM | [19] 13.6 µM | [18] 12.9 µM
